According to PubChem BioAssay (NCI):
The panel holds about 83,000 compounds, 20% with a hit somewhere; the sample as a whole holds those more often.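 Results are percent growth after 48 hours of single-concentration exposure. 100 means growth as in untreated cells, lower positive values show inhibition; negative values down to -100 show cell death.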 Unmarked numbers belong to inactive results. Activity calls are given as the source filed them. How the source made its calls: active means growth percent below 10; inactive means the rest.

Tests used:
Experiment in all cases: NCI-60 one-dose screen, 48 h (100 = growth as untreated, 0 = no growth, -100 = all killed)
Conditions in all cases: 10 µM unless noted
[1] = tested on: BT-549 breast
[2] = tested on: MDA-MB-435 melanoma
[3] = tested on: SW-620 colon
[4] = tested on: MCF7 breast
[5] = tested on: HCT-116 colon
[6] = tested on: HCC-2998 colon
[7] = tested on: KM12 colon

| Compound | growth [1] | growth [2] | growth [3] | growth [4] | growth [5] | growth [6] | growth [7] |
| --- | --- | --- | --- | --- | --- | --- | --- |
| COc1ccc(-n2c(SCC(=O)Nc3ccc(-c4nc5ccccc5[nH]4)cc3)nc3ccccc3c2=O)cc1 | -65% (active) | -14.4% (active) | 8.47% (active) | -49.2% (active) | -39.6% (active) | 34.8% | 18.7% |
| Clc1ccc2c(OCCCN3CCOCC3)c3oc4ccccc4c3nc2c1 | 80.1% | 33.2% | 19.2% | 10.4% | 17.7% | 46% | 33.1% |
| O=C(N/N=C/c1ccc([N+](=O)[O-])s1)c1[nH]c2ccc(Br)cc2c1-c1ccccc1 | -19% (active) | -35.3% (active) | 3.34% (active) | 7.64% (active) | -7.92% (active) | 0.797% (active) | 12.8% |
| NS(=O)(=O)c1ccc(Nc2nc(Nc3ccccc3)nc(-n3nc(-c4ccccc4)cc3-c3ccccc3)n2)cc1 | 52.7% | 26.9% | 38.2% | 6.85% (active) | 10.5% | 43.1% | 9.22% (active) |
| Cc1ccc(/C=C/c2nn3c(-c4ccco4)nnc3s2)cc1C | 107% | 99.4% | 98.5% | 82.1% | 109% | 108% | 110% |
| Cn1cc(-c2cc(N)n3nc(-c4cn(C)c5ccc(F)cc45)cc3n2)c2cc(F)ccc21 | 77.5% | 5.54% (active) | -36.6% (active) | 10% | -92.8% (active) | 1.23% (active) | 6.56% (active) |
| CCCC(=O)NC(c1ccc2c(c1)OC(F)(F)O2)c1cc(C)c2cccnc2c1O (centres undefined) | 37.9% | 22.9% | 30.3% | 24.1% | 26.2% | 53.3% | 21.4% |
| COc1ccc(C(=O)/C=C/c2ccc(Oc3nc(NCCO)nc(N4CCOCC4)n3)c(OC)c2)cc1 | 90.9% | 44.5% | 0.395% (active) | 12.7% | 10.6% | 99.8% | 28.9% |
| COc1cccc(OC)c1-c1nnn(C)c1C(=S)N1CCN(c2ccc([N+](=O)[O-])cc2Cl)CC1 | 91.7% | 102% | 101% | 85.7% | 88.2% | 96.7% | 108% |
| [Cl][Ru].c1ccc(-c2cc(-c3ccccn3)nc(-c3ccccn3)c2)cc1.c1ccc(-c2ccnc3c2ccc2c(-c4ccccc4)ccnc23)cc1 | -94.6% (active) | -62.2% (active) | -56.7% (active) | -28.2% (active) | -79% (active) | -72.9% (active) | -70.8% (active) |
| COc1ccc(/C=C2\SC(=Nc3cc(C)on3)NC2=O)cc1 | 88.1% | 104% | 99% | 89.2% | 96.1% | 108% | 108% |
| Cn1cc(-c2cc(N)n3nc(-c4cn(C)c5ccc(Cl)cc45)cc3n2)c2cc(Cl)ccc21 | 117% | 16.5% | 14.6% | 17.3% | 75.5% | 98.4% | 60.1% |
| C[C@@H](Nc1c(C#N)cnc2ccc(-c3cnc(N)nc3)cc12)c1ccccc1 | -14.1% (active) | 11% | 14.9% | 10.9% | 5.6% (active) | 32% | 18.6% |
| COc1cc2nc(-c3ccc(Cl)cc3)cc(OCCCNCC3CCCO3)c2cc1OC (centres undefined) | 87.7% | 12.4% | 54.3% | 36% | 25.1% | 70.6% | 39.8% |
| COc1ccc(C(=O)/C=C/c2ccc(OCc3ccc(Cl)cc3)c(OC)c2)cc1OC | 62.1% | 79.4% | 43.1% | 20.4% | 20.8% | 84.3% | 54.9% |
| Cn1ccnc1C(=O)/C=C/c1ccc(NC(=O)Nc2ccc(Cl)cc2)cc1 | 63.6% | 75% | 71% | 38.1% | 25% | 90.2% | 49.6% |
| COc1ccc(/C=N/NC(=O)c2[nH]c3ccc(Br)cc3c2-c2ccccc2)s1 | -15.9% (active) | -21.4% (active) | 18.2% | 6.97% (active) | -19.9% (active) | 26.8% | 3.72% (active) |
| NC(=O)c1cc(-c2ccc3ncnc(N4CCc5cc(F)c(Cl)cc54)c3c2)cnc1N | -13.5% (active) | 25.2% | 35.9% | 11% | 19.3% | 37.5% | 29.9% |
| O=C(c1ccc(O)cc1)C1[C@H](c2ccc(Cl)cc2)[C@@H](c2ccccc2)NC12C(=O)Nc1ccc(Cl)cc12 (some centres undefined) | 77.3% | 39.6% | 40.5% | 9.87% (active) | 14.5% | 18% | 24.4% |
| CN1CCc2c(sc3ncnc(N/N=C/c4ccc(Cl)c(Cl)c4)c23)C1 | 42.2% | 11.6% | -68.4% (active) | -47.2% (active) | -64.5% (active) | -47.9% (active) | 22.8% |
| Nc1c(C(=O)Nc2ccc(C(F)(F)F)cc2)sc2nc(-c3cnccn3)cc(-c3cccs3)c12 | 22.5% | 95.4% | 103% | 75.8% | -62.1% (active) | 108% | 95.6% |
| COC1CCN(Cc2ccc3c(NNC(=O)c4cnccn4)nc4cc(F)ccc4n23)C1 (centres undefined) | 51.7% | 37.2% | 24% | 14% | 4.53% (active) | 59.9% | 22.6% |
| COc1ccc(/C=N/NC(=O)c2[nH]c3ccc(Br)cc3c2-c2ccccc2)o1 | -15.5% (active) | -16.9% (active) | 21.6% | 9.83% (active) | -18.8% (active) | 21.3% | 6.83% (active) |
| O=C(N/N=C/c1cccs1)c1[nH]c2ccc(Br)cc2c1-c1ccccc1 | -14.2% (active) | -26.1% (active) | 22.8% | 8.78% (active) | -33.7% (active) | 24.1% | 6.37% (active) |

| Compound | growth [1] | growth [2] | growth [3] | growth [4] | growth [5] | growth [6] | growth [7] |
| --- | --- | --- | --- | --- | --- | --- | --- |
| COc1ccc(-c2nc3ccc(-c4nnc(SCC(=O)Nc5ccc(C(C)=O)cc5)o4)cc3[nH]2)cc1 | 112% | 102% | 103% | 77.1% | 109% | 111% | 105% |
| CCN1C(=S)N(c2ccccc2)C2NC(=O)N(/N=C/C=C/c3ccccc3OC)C21 (centres undefined) | 94.5% | 52.6% | 90.4% | 62.9% | 88% | 130% | 88.3% |
| O=C(N/N=C/c1ccco1)c1[nH]c2ccc(Br)cc2c1-c1ccccc1 | -17.1% (active) | 0.898% (active) | 24.8% | 10.7% | -12.9% (active) | 23% | 12.8% |
| COc1cc2nc(-c3ccc(C)cc3)cc(OCCCNCC3CCCO3)c2cc1OC (centres undefined) | 98.5% | 54.3% | 77.5% | 59.7% | 40.7% | 83.4% | 60% |
| Cc1[nH]nc2ncc(C#Cc3cncc(C(=O)Nc4ccc(CN5CCN(C)CC5)c(C(F)(F)F)c4)c3)cc12 | 64.5% | 13.1% | 4.05% (active) | 43.8% | 8.54% (active) | 44.4% | 8.98% (active) |
| CC(=O)Oc1ccccc1C(=O)Nc1ccc(C(=O)/C=C/c2cccs2)cc1 | 99.2% | 97.8% | 107% | 93% | 108% | 109% | 102% |
| CCCSc1nc(Nc2ccc(/C(C)=N\NC(N)=S)cc2)c(C#N)c(-c2ccc(OC)cc2)n1 | 82% | 70.7% | 103% | 69.1% | 45.3% | 110% | 84.7% |
| Cc1nc(-c2cc3ccccc3oc2=O)ccc1C(=O)/C=C/c1ccc(N2CCOCC2)cc1 | 76.9% | -21.1% (active) | 83.5% | 51.6% | 89.1% | 83.9% | 68.9% |
| O=[N+]([O-])c1ccc(O)c2ncccc12 | 61.4% | 40% | 25.7% | 9.13% (active) | 21.4% | 44.5% | 22.2% |
| N#Cc1c(-c2ccc(F)cc2)nc2c(C#N)c(Nc3ccccc3)nn2c1N | 109% | 95.5% | 106% | 91.7% | 105% | 109% | 97.9% |
| CC(O)C(NC(=O)C1CCCN1C(=O)CNC(=O)C1CC(=O)NCC(=O)NC(Cc2c[nH]c3ccccc23)C(=O)NC(Cc2ccc(O)cc2)C(=O)NCC(=O)NC(CO)C(=O)NC(CCC(N)=O)C(=O)NC(Cc2c[nH]c3ccccc23)C(=O)N1)C(=O)NCC(=O)NC(CCC(N)=O)C(=O)NC(CCCNC(=N)N)C(=O)NC(CC(=O)O)C(=O)O (centres undefined) | 115% | 100% | 102% | 96.4% | 97.4% | 120% | 105% |
| Nc1cc(-c2c[nH]c3ccc(Cl)cc23)nc2cc(-c3c[nH]c4ccc(Cl)cc34)nn12 | 87.5% | 57.7% | 15.7% | 14.4% | 27.7% | 20.1% | 12.7% |
| Cc1cc(C(NC(=O)CCCCCNc2cccc3c2C(=O)N(C2CCC(=O)NC2=O)C3=O)c2cccnc2)c(O)c2ncccc12 (centres undefined) | -30.8% (active) | 30.7% | 13.3% | 12.2% | 24.8% | 2.27% (active) | 17.6% |
| N#Cc1ccc(C(=O)CSc2nc(Nc3ccc(S(N)(=O)=O)cc3)c3ccccc3n2)cc1 | 111% | 108% | 103% | 98.6% | 100% | 119% | 107% |
| O=C(O)CCCCCN1C(=O)/C(=C/c2ccc(O)c(O)c2)SC1=S | 101% | 103% | 111% | 90.5% | 105% | 115% | 105% |
| N/C(=N\c1nc2c(Cl)cc(Cl)cc2s1)C(Cl)(Cl)Cl | 110% | 75.6% | 60.6% | 24.8% | 51% | -1.09% (active) | 1.36% (active) |
| COc1ccc(-c2csc(N/N=C/c3c(-c4ccc(S(C)(=O)=O)cc4)nc4ccccn34)n2)cc1 | 115% | 101% | 107% | 89.1% | 104% | 115% | 103% |
| C#Cc1nc(C2=C(C)C(=N\O)/C(=N/O)C2)cs1 | 105% | 93.7% | 109% | 72.5% | 87.3% | 113% | 67.1% |
| COc1ccc(COc2ccc(/C=C3/C(=O)Nc4cc(Cl)ccc43)cc2)cc1 | 102% | 97.6% | 95.7% | 82.1% | 101% | 100% | 101% |
| Clc1ccc2c(NCCCn3ccnc3)c3oc4ccccc4c3nc2c1 | 81.2% | 32.2% | 21.5% | 18.2% | 14% | 40.8% | 30.1% |
| COc1cc(OC)c(C2SCC(=O)N2Nc2ncnc3ccccc23)cc1OC (centres undefined) | 105% | 103% | 105% | 91.8% | 107% | 111% | 107% |
| COc1cc(/C=C/C(=O)c2ccc(F)cc2)ccc1Oc1nc(NCCO)nc(N2CCOCC2)n1 | 86.3% | 48% | 0.783% (active) | 10.2% | 11.3% | 103% | 27.3% |
| Cc1cc2nc3c4cc(Cl)ccc4n(CC(=O)NCCN(C)C)c3nc2cc1C | 88.1% | 67.9% | -80.8% (active) | -19.8% (active) | -85.3% (active) | 82.6% | 86.2% |
